Assay results published in PubChem BioAssay (NCATS).
Several values for one entry are separate records, joined by “and”; a condition that tells them apart may be missing. Equal entries are not always repeated. Records with an inconclusive call do not appear. A call without a number means that no potency is given here. Activity calls are given as the source filed them. The call rests on the fitted dose curve.

Test: Cytotoxicity counterscreen for inhibitors of SARS-CoV-2 cell entry (AID 1645845); further: nearly all actives have a fitted effect of over 50% in size
Settings: cell viability (SARS-CoV-2 entry assay cells); series mostly up to 57.1 µM
Method in brief: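 48 h compound treatment (after 1 h preincubation), HEK293-ACE2 cells, 37 C/5% CO2; ATP luminescence endpoint; normalized to cell wells and media blanks.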

| Compound | Potency | activity change, negative = cytotoxicity | outcome |
| --- | --- | --- | --- |
| CC12CCC(CC1)C(C)(C)O2 | inactive | – | – |
| CCN(Cc1ccncc1)C(=O)C(CO)c1ccccc1 (stereo not given) | inactive | – | – |
| Nc1nc(Cl)nc2c1ncn2[C@H]1C[C@H](O)[C@@H](CO)O1 | inactive | – | – |
| CCOC(=O)C1=C(COCCN)NC(C)=C(C(=O)OC)C1c1ccccc1Cl (stereo not given) | inactive | – | – |
| OC[C@H]1O[C@H](O[C@]2(CCl)O[C@H](CCl)[C@@H](O)[C@@H]2O)[C@H](O)[C@@H](O)[C@H]1Cl | inactive | – | – |
| N#CSCC(=O)O | inactive | – | – |
| CO[C@@]1(NC(=O)CSC[C@@H](N)C(=O)O)C(=O)N2C(C(=O)O)=C(CSc3nnnn3C)CS[C@@H]21 | inactive | – | – |
| O=C(O)Cc1cccc(-c2cc(CCCCCCc3ccc(O[C@H]4O[C@H](CO)[C@@H](O)[C@H](O)[C@@H]4O)c(-c4cccc(CC(=O)O)c4)c3)ccc2O[C@H]2O[C@H](CO)[C@@H](O)[C@H](O)[C@@H]2O)c1 | – | 4.02% [at 0.702 µM] (inactive) | – |
| CC[C@H](C)[C@H](N)C(=O)O | inactive | – | – |
| CN1CCN(CC(=O)N2c3ccccc3C(=O)Nc3cccnc32)CC1 | – | – | inactive [at 5.25 µM] |
| Cc1c[nH]c2ccccc12 | inactive | – | – |
| CC(=O)O[C@@H]1C(=O)O[C@@H]2[C@H]1OC(=O)[C@@H]2OC(C)=O | inactive | – | – |
| Cc1c(I)c(=O)n(-c2ccccc2)n1C | inactive | – | – |
| CCCCCCCCCCCCCCCC(=O)OC(C)C | inactive | – | – |
| CC(=O)CC(c1ccc([N+](=O)[O-])cc1)c1c(O)c2ccccc2oc1=O (stereo not given) | inactive | – | – |
| Nc1ccc(S(=O)(=O)Nc2ccccn2)cc1 | inactive | – | – |
| O=C(O)Cc1sc(-c2ccccc2)nc1-c1ccc(Cl)cc1 | inactive | – | – |
| c1ccc2c(c1)CCCC2C1=NCCN1 (stereo not given) | inactive | – | – |
| O=C(NCC(O)CO)c1c(I)c(C(=O)NCC(O)CO)c(I)c(N(CCO)C(=O)CO)c1I (stereo not given) | inactive | – | – |

| Compound | Potency | activity change, negative = cytotoxicity | outcome |
| --- | --- | --- | --- |
| Cc1nnc(NS(=O)(=O)c2ccc(N)cc2)s1 | inactive | – | – |
| CN(C)C(=O)COC(=O)Cc1ccc(OC(=O)c2ccc(N=C(N)N)cc2)cc1 | inactive | – | – |
| CCN(CC)C(=O)/C(C#N)=C/c1cc(O)c(O)c([N+](=O)[O-])c1 | inactive | – | – |
| c1ccc2sc(SN3CCOCC3)nc2c1 | inactive | – | – |
| Cn1c(=O)c2[nH]c(Br)nc2n(C)c1=O | inactive | – | – |
| CC(=O)Nc1c(I)c(NC(C)=O)c(I)c(C(=O)O)c1I | inactive | – | – |
| COC(=O)c1cccnc1 | inactive | – | – |
| O=C(O)[C@H](O)c1ccccc1 | inactive | – | – |
| CCOC(=O)c1ccccc1O | inactive | – | – |
| CCOC(=O)[C@H](CCc1ccccc1)N[C@@H](C)C(=O)N1CCC[C@H]1C(=O)O | inactive | – | – |
| CCc1cc(C(N)=S)ccn1 | inactive | – | – |
| O=C(O)CN(CCN(CC(=O)O)CC(=O)O)CCN(CC(=O)O)CC(=O)O | inactive | – | – |
| CCCNC(C)C(=O)Nc1c(C)csc1C(=O)OC (stereo not given) | inactive | – | – |
| CC(C)[C@H](N)C(=O)OCC(CO)OCn1cnc2c(=O)[nH]c(N)nc21 (stereo not given in full) | inactive | – | – |
| Nc1ccc(S(=O)(=O)Nc2ccc(Cl)nn2)cc1 | inactive | – | – |
| CC1(C)S[C@@H]2[C@H](NC(=O)C(c3ccccc3)S(=O)(=O)O)C(=O)N2[C@H]1C(=O)O (stereo not given in full) | inactive | – | – |
| CC(=O)N=c1sc(S(N)(=O)=O)nn1C | inactive | – | – |
| CCCCCCCCCCCCCCCCCCO | inactive | – | – |
| O=P(O)(O)C(Sc1ccc(Cl)cc1)P(=O)(O)O | – | – | inactive [at 0.702 µM] |

Test: Primary qHTS to identify inhibitors of SARS-CoV-2 cell entry (AID 1645846); further: nearly all actives have a fitted effect of over 45% in size
Settings: SARS-CoV-2 pseudovirus cell entry assay, luminescence; activity change, negative = inhibition: at 57.1 µM (top of the series) unless noted; series mostly up to 57.1 µM
Method in brief: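 Data are normalized to wells receiving SARS-CoV-2-S pseudoparticles and those given bald particles. Entry signal was luciferase luminescence in stable hACE2 Expi293F cells, 48 hr post-infection, after 1 hr compound pretreatment.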

| Compound | Potency | outcome | activity change, negative = inhibition |
| --- | --- | --- | --- |
| CC12CCC(CC1)C(C)(C)O2 | inactive | – | – |
| CC[C@H](C)[C@H](N)C(=O)O | inactive | – | – |
| CN1CCN(CC(=O)N2c3ccccc3C(=O)Nc3cccnc32)CC1 | – | inactive [at 5.25 µM] | – |
| Cc1c(I)c(=O)n(-c2ccccc2)n1C | inactive | – | – |
| Cc1nnc(NS(=O)(=O)c2ccc(N)cc2)s1 | – | – | 4.32% and -12.1% |
| CN(C)C(=O)COC(=O)Cc1ccc(OC(=O)c2ccc(N=C(N)N)cc2)cc1 | – | – | -4.53% and -0.733% |
| CC(=O)Nc1c(I)c(NC(C)=O)c(I)c(C(=O)O)c1I | – | – | -1.67% |
| COC(=O)c1cccnc1 | inactive | – | – |
| CCCNC(C)C(=O)Nc1c(C)csc1C(=O)OC (stereo not given) | inactive | – | – |
| Nc1ccc(S(=O)(=O)Nc2ccc(Cl)nn2)cc1 | inactive | – | – |
| CC(=O)N=c1sc(S(N)(=O)=O)nn1C | – | – | -31.8% |
| CCCCCCCCCCCCCCCCCCO | – | – | 0.247% |
